# Measurements published in ChEMBL document CHEMBL4513216, “Probing the Open Global Health Chemical Diversity Library for Multistage-Active Starting Points for Next-Generation Antimalarials” (ACS Infect Dis, 2020).
# The whole screen tested about 68,000 compounds, of which about 2,700 (4%) showed an effect of 50% or more. Only a selection was taken, and strong results are over-represented in it overall.
# Tested on: Plasmodium berghei
# Test: Screen against P. berghei liver stage (PbLuc), transformed with Luciferase, at 2uM
# Type: functional, HepG2
# Conditions: tested at 2 uM
row,Structure (SMILES),INHIBITION
1,Cc1csc2c(=O)n3c(nc12)CCN(C(=O)c1ccnn1C)CC3,19.07%
2,CNC1CCCN(Cc2noc(C3CC3)n2)C1 (centres undefined),8.91%
3,Cc1cc(C)nc(N2CCC(C(=O)Nc3n[nH]c(C(C)C)n3)CC2)n1,19.84%
4,O=C(Nc1ncn(CC(=O)N2CCCCCC2)n1)C1CCCO1 (centres undefined),53.03%
5,Cc1nn(CCC#N)c(C)c1CCC(=O)N(C)Cc1ccsc1,35.84%
6,C[C@H]1C[C@H]2CN(C(=O)CCc3ccccc3)CC[C@H]2O1,65.32%
7,CCC(C)(C)C(=O)Nc1ccc2ccn(CC(=O)NC)c2c1,24.51%
8,O=C(NCCn1cccn1)c1nnc2ccccc2n1,7.42%
9,Cc1cccc(C2(CNC(=O)CCNS(C)(=O)=O)CCCC2)c1,3.9%
10,COc1ccc(CN2CCC3(CC2)CCN(c2cnn(C)c2)C3=O)cc1,65.32%
11,O=C1NCCN2CCN(C(=O)NCCc3ccccc3)CC12 (centres undefined),33.48%
12,Cc1cn(Cc2ccccc2)nc1N,43.77%
13,CS(=O)(=O)c1cc(Cl)cnc1C1CCN(C(=O)C2CC2)CC1,-14.56%
14,Cc1cc(-c2cnc(C3CC3)nc2CN(C)C(=O)c2ccccn2)on1,34.06%
15,Cc1cccc(CCC(=O)Nc2ccnn2C2CCS(=O)(=O)C2)c1 (centres undefined),62.13%
16,O=C(C1CCOCC1)N1CCc2ncc(CN3CCCC3)n2CC1,-9.48%
17,O=C(CC1CCCO1)NCc1ccccc1Cn1cncn1 (centres undefined),8.37%
18,O=C(c1cc2cc(I)ccc2[nH]1)N1CCC(Nc2cccnn2)CC1,39.72%
19,CCSC1=Nc2c(cnn2-c2ccc(Cl)cc2)C2=NCCCN12,51.78%
20,Cc1cccc(NC(=O)N(CCC(F)(F)F)C[C@H](O)CO)c1,-24.88%
21,COc1cccc(CN2CCc3nc(C(=O)NCC(C)C)sc3CC2)c1,-4.19%
22,CS(=O)(=O)N1CC2(CCN(C(=O)c3ccncc3)CC2)c2ccccc21,9.53%
23,CN1CCCCC[C@@H]2[C@@H]1[C@H](c1ccccc1)CN2C(=O)c1cccnc1,31.28%
24,CCn1cnnc1CNC(=O)N1CCN(c2ccccc2O)CC1,-3.06%
25,CCc1ccc(C(=O)NC2CCN(c3cnn(C)c3)C2=O)o1 (centres undefined),26.65%
26,CCN(CC)C[C@H]1CN2CC[C@H]1C[C@@H]2CNC(=O)c1ccco1,31.07%
27,c1cc(-c2cnccn2)cc(-c2ccn(CCN3CCCC3)n2)c1,6.07%
28,c1ccc(Cn2cccn2)c(CN2CCC3(CCCNC3)C2)c1 (centres undefined),31.9%
29,CC(C(=O)N1CCCC1)N1CCC(c2nccn2CC2CCC2)CC1 (centres undefined),-19.54%
